Results: PMC5540273 (PLoS ONE, 2017)

What was measured:
Settings in all cases: concentration: 1 μM, replicates: in singlicate; n = 1
[1] = system: MAPKAPK5
[2] = system: MARK1
[3] = system: MARK2
[4] = system: MARK3
[5] = system: MARK4
[6] = system: MAST1
[7] = system: T1, MEK1
T1 construct: gene MAP2K1

[8] = system: T2, MEK2
T2 construct: gene MAP2K2

[9] = system: T3, MEK3
T3 construct: gene MAP2K3

[10] = system: T4, MEK4
T4 construct: gene MAP2K4
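Further: KINOMEscan kinase panel screen.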

CN(c1ccc(NC(=O)N2CCN(CCCN3CCOCC3)CC2)cc1)c1ccnc(Nc2ccc(CS(C)(=O)=O)cc2)n1.Cl [GW830899]
%Inh [1]: 0%
%Inh [2]: 0%
%Inh [3]: 1%
%Inh [4]: 1%
%Inh [5]: 30%
%Inh [6]: 0%
%Inh [7]: 0%
%Inh [8]: 23%
%Inh [9]: 0%
%Inh [10]: 0%

CCNC(=O)/C=C/c1n[nH]c2cc(Sc3ccccc3C(=O)NC)ccc12
%Inh [1]: 18%
%Inh [2]: 0%
%Inh [3]: 34%
%Inh [4]: 0%
%Inh [5]: 3%
%Inh [6]: 0%
%Inh [7]: 17%
%Inh [8]: 18%
%Inh [9]: 14%
%Inh [10]: 0%

Nc1cccc(-c2ccc3c(N)n[nH]c3c2)c1 [GSK2193613]
%Inh [1]: 0%
%Inh [2]: 0%
%Inh [3]: 0%
%Inh [4]: 0%
%Inh [5]: 0%
%Inh [6]: 0%
%Inh [7]: 53%
%Inh [8]: 39%
%Inh [9]: 0%
%Inh [10]: 12%

Cl.N#CCc1ccc(Nc2nccc(Nc3ccc(Oc4ccccc4)cc3)n2)cc1 [GW639905]
%Inh [1]: 0%
%Inh [2]: 0%
%Inh [3]: 0%
%Inh [4]: 0%
%Inh [5]: 0%
%Inh [6]: 0%
%Inh [7]: 2%
%Inh [8]: 12%
%Inh [9]: 0%
%Inh [10]: 22%

O=C(O)C(F)(F)F.O=c1[nH]ccc2nc(N[C@@H]3CCNC3)nc(Nc3cc(Cl)cc(Cl)c3)c12 [GSK2188764]
%Inh [1]: 47%
%Inh [2]: 52%
%Inh [3]: 87%
%Inh [4]: 85%
%Inh [5]: 41%
%Inh [6]: 28%
%Inh [7]: 79%
%Inh [8]: 84%
%Inh [9]: 88%
%Inh [10]: 72%

CN(C)c1ncnc2nc[nH]c12 [SKF-31736]
%Inh [1]: 0%
%Inh [2]: 0%
%Inh [3]: 9%
%Inh [4]: 23%
%Inh [5]: 9%
%Inh [6]: 49%
%Inh [7]: 28%
%Inh [8]: 46%
%Inh [9]: 54%
%Inh [10]: 8%

Cc1ccc(C)c(NC(=O)Nc2ccc(C)c(-c3ccc(C(=O)Nc4ccncc4)cc3)c2)c1 [GSK1398473]
%Inh [1]: 0%
%Inh [2]: 0%
%Inh [3]: 0%
%Inh [4]: 0%
%Inh [5]: 3%
%Inh [6]: 0%
%Inh [7]: 0%
%Inh [8]: 0%
%Inh [9]: 0%
%Inh [10]: 26%

Cc1nn2c(=O)cc(N3CCO[C@H](C)C3)nc2n1Cc1cccc(Cl)c1Cl [GSK2373693]
%Inh [1]: 0%
%Inh [2]: 0%
%Inh [3]: 0%
%Inh [4]: 0%
%Inh [5]: 0%
%Inh [6]: 0%
%Inh [7]: 0%
%Inh [8]: 0%
%Inh [9]: 10%
%Inh [10]: 27%

COc1ccc(C)c(Nc2ccnc(Nc3ccc(-c4cnc[nH]4)cc3)n2)c1.Cl [GW784041]
%Inh [1]: 0%
%Inh [2]: 9%
%Inh [3]: 0%
%Inh [4]: 14%
%Inh [5]: 24%
%Inh [6]: 0%
%Inh [7]: 31%
%Inh [8]: 55%
%Inh [9]: 0%
%Inh [10]: 0%

Cc1ccc(O)cc1Nc1ccnc2ccc(C(C)(C)C)cc12 [GW856805]
%Inh [1]: 0%
%Inh [2]: 36%
%Inh [3]: 20%
%Inh [4]: 21%
%Inh [5]: 37%
%Inh [6]: 69%
%Inh [7]: 17%
%Inh [8]: 21%
%Inh [9]: 67%
%Inh [10]: 42%

Cc1cccc(Nc2nc(N[C@H]3CCCC[C@H]3N)ncc2C(N)=O)c1.Cl [GSK986310]
%Inh [1]: 0%
%Inh [2]: 5%
%Inh [3]: 37%
%Inh [4]: 0%
%Inh [5]: 13%
%Inh [6]: 0%
%Inh [7]: 8%
%Inh [8]: 19%
%Inh [9]: 88%
%Inh [10]: 69%

COc1cccc(NC(=O)NCCNc2ccnc(Nc3ccc(F)cc3)n2)c1 [GSK1379879]
%Inh [1]: 0%
%Inh [2]: 0%
%Inh [3]: 0%
%Inh [4]: 0%
%Inh [5]: 5%
%Inh [6]: 0%
%Inh [7]: 19%
%Inh [8]: 0%
%Inh [9]: 10%
%Inh [10]: 5%

O=C1NC(=O)C(c2ccccc2Cl)=C1Nc1cccc(Cl)c1 [SB-342409]
%Inh [1]: 0%
%Inh [2]: 0%
%Inh [3]: 0%
%Inh [4]: 2%
%Inh [5]: 0%
%Inh [6]: 0%
%Inh [7]: 2%
%Inh [8]: 5%
%Inh [9]: 0%
%Inh [10]: 0%

CCn1cnc2c(NCc3ccccc3)ncnc21 [SKF-96418]
%Inh [1]: 0%
%Inh [2]: 3%
%Inh [3]: 0%
%Inh [4]: 27%
%Inh [5]: 14%
%Inh [6]: 67%
%Inh [7]: 20%
%Inh [8]: 37%
%Inh [9]: 40%
%Inh [10]: 23%

COc1cccc(CC(=O)N2CCc3cc(-c4cn(C)c5ncnc(N)c45)ccc32)c1 [GSK2608899]
%Inh [1]: 0%
%Inh [2]: 0%
%Inh [3]: 0%
%Inh [4]: 7%
%Inh [5]: 0%
%Inh [6]: 0%
%Inh [7]: 39%
%Inh [8]: 0%
%Inh [9]: 0%
%Inh [10]: 53%

COC(=O)Nc1nc2ccc(Oc3ccc(CC(=O)Nc4cc(C(F)(F)F)ccc4F)cc3)cc2[nH]1 [GW680903]
%Inh [1]: 0%
%Inh [2]: 0%
%Inh [3]: 100%
%Inh [4]: 5%
%Inh [5]: 0%
%Inh [6]: 0%
%Inh [7]: 0%
%Inh [8]: 0%
%Inh [9]: 0%
%Inh [10]: 29%

CN(c1ccc(NC(=O)Nc2cccc(Cl)c2)cc1)c1ccnc(N)n1.Cl [GW830707]
%Inh [1]: 0%
%Inh [2]: 0%
%Inh [3]: 0%
%Inh [4]: 43%
%Inh [5]: 5%
%Inh [6]: 84%
%Inh [7]: 16%
%Inh [8]: 23%
%Inh [9]: 0%
%Inh [10]: 0%

Fc1cc(Cl)ccc1Nc1ccnc2cc(-c3ccc(CN4CCSCC4)o3)ccc12 [GW560106]
%Inh [1]: 0%
%Inh [2]: 5%
%Inh [3]: 0%
%Inh [4]: 0%
%Inh [5]: 21%
%Inh [6]: 34%
%Inh [7]: 53%
%Inh [8]: 35%
%Inh [9]: 0%
%Inh [10]: 3%

CS(=O)(=O)c1cccc(CNc2nc(Nc3ccc4c(c3)CCC(=O)N4)ncc2C(F)(F)F)c1
%Inh [1]: 0%
%Inh [2]: 35%
%Inh [3]: 16%
%Inh [4]: 56%
%Inh [5]: 46%
%Inh [6]: 0%
%Inh [7]: 0%
%Inh [8]: 58%
%Inh [9]: 61%
%Inh [10]: 56%

Cc1ccccc1CC(=O)N1CCc2cc(-c3cn(C)c4ncnc(N)c34)ccc21 [GSK2603346]
%Inh [1]: 0%
%Inh [2]: 0%
%Inh [3]: 0%
%Inh [4]: 0%
%Inh [5]: 0%
%Inh [6]: 0%
%Inh [7]: 0%
%Inh [8]: 0%
%Inh [9]: 1%
%Inh [10]: 27%

Cn1cc(-c2ccc3c(c2)CCN3C(=O)Cc2cc(F)cc(F)c2F)c2c(N)ncnc21 [GSK2634140]
%Inh [1]: 0%
%Inh [2]: 0%
%Inh [3]: 0%
%Inh [4]: 0%
%Inh [5]: 0%
%Inh [6]: 0%
%Inh [7]: 0%
%Inh [8]: 0%
%Inh [9]: 0%
%Inh [10]: 37%

Cc1cc(-c2ccnc(Nc3cccc(C#N)c3)n2)cc(C)c1O [GSK1440913]
%Inh [1]: 0%
%Inh [2]: 0%
%Inh [3]: 0%
%Inh [4]: 0%
%Inh [5]: 0%
%Inh [6]: 0%
%Inh [7]: 0%
%Inh [8]: 0%
%Inh [9]: 89%
%Inh [10]: 40%

Nc1ncc(-c2cn[nH]c2)c2scc(-c3ccc4c(c3)CCN4C(=O)Cc3ccccc3)c12 [GSK2593067]
%Inh [1]: 0%
%Inh [2]: 0%
%Inh [3]: 7%
%Inh [4]: 0%
%Inh [5]: 7%
%Inh [6]: 0%
%Inh [7]: 0%
%Inh [8]: 0%
%Inh [9]: 0%
%Inh [10]: 60%

COc1ccc(C2=C(Nc3cccc(O)c3)C(=O)NC2=O)cc1 [SB-390766]
%Inh [1]: 0%
%Inh [2]: 46%
%Inh [3]: 0%
%Inh [4]: 0%
%Inh [5]: 19%
%Inh [6]: 0%
%Inh [7]: 0%
%Inh [8]: 0%
%Inh [9]: 0%
%Inh [10]: 0%

COC(=O)Nc1nc2cc(Oc3ccc(NC(=O)Nc4cccc(SC)c4)cc3)ccc2[nH]1.Cl [GW697999]
%Inh [1]: 0%
%Inh [2]: 0%
%Inh [3]: 0%
%Inh [4]: 0%
%Inh [5]: 9%
%Inh [6]: 14%
%Inh [7]: 0%
%Inh [8]: 0%
%Inh [9]: 0%
%Inh [10]: 12%

Cl.Cl.NC(CNC(=O)c1cc(Br)c(-c2ccnc3[nH]ccc23)s1)c1ccccc1 (stereo not drawn) [GSK1322949]
%Inh [1]: 0%
%Inh [2]: 0%
%Inh [3]: 22%
%Inh [4]: 0%
%Inh [5]: 0%
%Inh [6]: 29%
%Inh [7]: 0%
%Inh [8]: 0%
%Inh [9]: 74%
%Inh [10]: 57%

N#Cc1cnc2cc(-c3cnc(CNCCN4CCOCC4)s3)ccc2c1Nc1ccc(Oc2ccccc2)cc1 [GW664114]
%Inh [1]: 0%
%Inh [2]: 35%
%Inh [3]: 0%
%Inh [4]: 9%
%Inh [5]: 5%
%Inh [6]: 0%
%Inh [7]: 100%
%Inh [8]: 100%
%Inh [9]: 9%
%Inh [10]: 80%

CN(c1ccc(F)c(NC(=O)c2cccc(OC(C)(C)C#N)c2Cl)c1)c1ccc2nc(NC(=O)C3CC3)sc2n1
%Inh [1]: 0%
%Inh [2]: 0%
%Inh [3]: 0%
%Inh [4]: 0%
%Inh [5]: 0%
%Inh [6]: 40%
%Inh [7]: 61%
%Inh [8]: 49%
%Inh [9]: 0%
%Inh [10]: 26%

Cc1cc(-c2c(-c3ccc(F)cc3)ncn2CCCN2CCOCC2)nc(N)n1 [SB-222517]
%Inh [1]: 0%
%Inh [2]: 23%
%Inh [3]: 0%
%Inh [4]: 0%
%Inh [5]: 32%
%Inh [6]: 14%
%Inh [7]: 21%
%Inh [8]: 47%
%Inh [9]: 23%
%Inh [10]: 26%

N#CC1(c2cccc(C(=O)Nc3cccc(Oc4ccc5nc(NC(=O)C6CC6)sc5n4)c3)c2)CC1
%Inh [1]: 0%
%Inh [2]: 0%
%Inh [3]: 0%
%Inh [4]: 0%
%Inh [5]: 0%
%Inh [6]: 0%
%Inh [7]: 18%
%Inh [8]: 19%
%Inh [9]: 11%
%Inh [10]: 0%

CC(C)c1nc(-c2cccc(NS(=O)(=O)c3c(F)cccc3F)c2)c(-c2ccnc(Nc3ccc(N4CCOCC4)nc3)n2)s1.Cl [GSK1723980]
%Inh [1]: 0%
%Inh [2]: 0%
%Inh [3]: 0%
%Inh [4]: 0%
%Inh [5]: 40%
%Inh [6]: 0%
%Inh [7]: 5%
%Inh [8]: 35%
%Inh [9]: 15%
%Inh [10]: 98.6%

COc1cc(Nc2nccc(N3CCC(NS(=O)(=O)c4ccc(NC(C)=O)cc4)CC3)n2)cc(OC)c1OC [GSK1379825]
%Inh [1]: 0%
%Inh [2]: 14%
%Inh [3]: 1%
%Inh [4]: 0%
%Inh [5]: 15%
%Inh [6]: 13%
%Inh [7]: 0%
%Inh [8]: 0%
%Inh [9]: 6%
%Inh [10]: 14%

NCCC(NC(=O)c1cc(Br)c(-c2ccnc3[nH]ccc23)s1)c1ccccc1.O=C(O)C(F)(F)F.O=C(O)C(F)(F)F (stereo not drawn) [GSK1307810]
%Inh [1]: 0%
%Inh [2]: 7%
%Inh [3]: 26%
%Inh [4]: 0%
%Inh [5]: 11%
%Inh [6]: 15%
%Inh [7]: 0%
%Inh [8]: 0%
%Inh [9]: 93.7%
%Inh [10]: 52%
